Source: PubChem BioAssay
DNA FID counter = compounds displacing fluorescent DNA intercalator, primary screen, artefact control for HCV NS3 helicase inhibitor project, biochemical, FID fluorescence. DNA fluorescent intercalator displacement. inhibition, % at 7.9 µM. actives 0.17% (n = 290,000). AID 1845, 2009; in the data active means inhibition above about 37%;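 further: 0% = vehicle and 100% = reference compound; higher means more ethidium bromide displaced from hairpin DNA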
RAD52 inh = RAD52 DNA annealing inhibitors, primary screen, biochemical, FRET, single point, set 2. actives 0.46% (n = 360,000). DNA repair protein RAD52 homolog (Homo sapiens), P43351. inhibition, % at 18.7 µM. recombinant RAD52 DNA annealing, FRET fluorescence;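 active means every replicate showing at least 50% inhibition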
RAD54 branch = inhibitors of human RAD54 branch migration, primary screen, biochemical, fluorescence, single point. RAD54 Holliday junction branch migration, FAM/BHQ fluorescence. inhibition, % at 10.4 µM. actives 0.14% (n = 360,000);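 active means mean normalized replicate activity at least 40 and at least half of replicates scoring 40 or more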;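 further: 0% = median of neutral control wells and 100% = median of positive control wells; inhibitors cause a drop in the FAM fluorescence signal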
Target sequence (Q92698 whole entry, looked up): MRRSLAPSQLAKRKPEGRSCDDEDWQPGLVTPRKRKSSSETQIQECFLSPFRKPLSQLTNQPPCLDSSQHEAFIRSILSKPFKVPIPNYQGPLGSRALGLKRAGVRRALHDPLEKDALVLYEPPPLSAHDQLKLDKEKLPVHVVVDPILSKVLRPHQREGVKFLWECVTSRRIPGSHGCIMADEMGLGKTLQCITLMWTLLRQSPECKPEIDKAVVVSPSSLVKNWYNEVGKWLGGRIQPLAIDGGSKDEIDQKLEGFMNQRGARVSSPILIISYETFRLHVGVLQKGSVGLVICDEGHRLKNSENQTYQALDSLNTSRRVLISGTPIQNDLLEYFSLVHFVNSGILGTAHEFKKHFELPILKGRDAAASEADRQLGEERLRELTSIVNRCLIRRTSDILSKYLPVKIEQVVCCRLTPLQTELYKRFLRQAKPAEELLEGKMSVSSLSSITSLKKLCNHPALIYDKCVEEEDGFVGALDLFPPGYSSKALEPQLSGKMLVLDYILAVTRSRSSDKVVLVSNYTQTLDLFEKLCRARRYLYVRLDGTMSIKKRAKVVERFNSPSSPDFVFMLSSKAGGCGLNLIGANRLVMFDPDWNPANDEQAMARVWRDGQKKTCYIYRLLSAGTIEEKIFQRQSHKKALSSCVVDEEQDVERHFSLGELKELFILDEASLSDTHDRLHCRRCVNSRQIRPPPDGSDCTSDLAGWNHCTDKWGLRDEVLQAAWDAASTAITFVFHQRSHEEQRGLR
MIN6 prolif = inducers of MIN6 beta-cell proliferation, primary screen, ATP luminescence, uHTS. MIN6 cells proliferation, ATPlite luminescence, 48 h; cells starved in 0.2% serum; 100% = growth in 10% serum. proliferation, % at 10 µM. actives 0.29% (n = 330,000). AID 2380, 2010;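 active means compounds whose signal lies at least 3.5 SD above the mean of all wells on their plate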;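 further: 0% = DMSO-treated cells in low-serum medium and 100% = 10% serum control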
PREPL inh = PREPL enzyme inhibitors, primary screen, biochemical, fluorescence polarization | Prolyl endopeptidase-like (Homo sapiens), Q4J6C6 | recombinant PREPL, fluorescence polarization activity-based probe | inhibition, % at 5.96 µM | actives 0.68% (n = 320,000) | AID 2751, 2010; in the data active means inhibition above about 43%;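 further: 0% = enzyme with DMSO and 100% = wells lacking enzyme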
UBC13 inh = UBC13 polyubiquitin chain formation inhibitors, primary screen, biochemical, TR-FRET, uHTS; inhibition, % at 20 µM; AID 485273, 2010; Ubiquitin-conjugating enzyme E2 N (Homo sapiens), P61088; actives 0.47% (n = 330,000); in the data active means inhibition above about 45%, passing the limit was not always enough
* marks the source's active call; other numbers are inactive results; i = inactive; / = not tested or not shown; ! = a repeat was not active. Compounds with a hit are over-represented: about 1.3% of the library has one in this group of screens.

SMILES	DNA FID counter	RAD52 inh	RAD54 branch	MIN6 prolif	PREPL inh	UBC13 inh
Cc1ccc(-c2ccc([C@H]3[C@H](CO)N4C(=O)CN(C(=O)Nc5cccc(F)c5)C[C@@H]34)cc2)cc1	/	-5	/	/	/	/
CO[C@H]1CN(C)C(=O)c2ccc(NC(=O)c3ccno3)cc2OC[C@@H](C)NC[C@H]1C	/	i	-11	/	/	/
Cc1cc(C)c2sc(N(CCCN(C)C)C(=O)c3ccc(S(=O)(=O)N4CCCc5ccccc54)cc3)nc2c1	/	39	0	-7	18	62*
O=C1COc2ccc(-c3csc(NCCc4ccccc4)n3)cc2N1	-12	-11	/	-4	51*	-9
CCOC(=O)N1CCN(CCC(=O)Nc2ccc(OC)cc2OC)CC1	-4	-7	-2	-2	15	1
O/N=C/c1ccc2cccc(OCc3ccccc3)c2n1	-23	-17	1	0	13	14
CN(C)CC#Cc1ccc([C@H]2[C@H](CO)N3CCCCN(CC4CCOCC4)C[C@@H]23)cc1	/	54*	-24	/	/	/
C[C@@H]1CCCCO[C@H](CN(C)CC2CC2)[C@H](C)CN([C@@H](C)CO)C(=O)c2cc(NC(=O)Nc3ccc(C(F)(F)F)cc3)ccc2O1	/	/	-22	/	/	/
CC(=C/c1ccccc1)/C=N/n1c(-c2ccncc2)n[nH]c1=S	-33	-8	/	15*	7	-3
Cc1noc(C)c1S(=O)(=O)Nc1ccc2c(c1)C(=O)N([C@H](C)CO)C[C@H](C)[C@H](CN(C)S(=O)(=O)c1ccc(F)cc1)OCCCC[C@@H](C)O2	/	81*	-5	/	/	/
O=C(Nc1ccccc1)C1=C[C@@H](c2ccc3c(c2)Cc2ccccc2-3)C[C@@H](OCCCCO)O1	/	52*	11	/	/	/
C#CCOCCOCCOCCNc1nc(N2CCN(C(=O)CCCCCCCCCCNC(=O)[C@@H]([C@H](C)O)n3cc(C)nn3)CC2)nc(N2CCN(C(=O)CCCCCCCCCCNC(=O)[C@@H]([C@H](C)O)n3cc(C)nn3)CC2)n1	/	-7	-5	-9	8	22
COCCn1nnnc1CN(CCc1ccccc1)Cc1cc2cc(OC)ccc2[nH]c1=O	-2	/	/	2	54*	7
C[C@@H]1CN([C@H](C)CO)S(=O)(=O)c2ccc(-c3ccncc3)cc2O[C@H]1CN(C)C(=O)c1ccc2c(c1)OCO2	/	12	6	/	/	/
CCNC(=O)c1ccc2c(c1)C1C3CCC(C3)C1C(c1ccccc1)N2 (stereo not given)	96*	1	/	-4	16	-9
CN(C)CC(=O)N1CCCCN2[C@@H](CO)[C@H](c3ccc(/C=C/c4ccccc4)cc3)[C@@H]2C1	/	69*	31	/	/	/
COc1ccc(NC(=O)N2CCCCN3[C@@H](CO)[C@H](c4ccc(C5=CCCCC5)cc4)[C@@H]3C2)cc1	/	71*	1	/	/	/
COc1ccc(NC(=O)c2ccc(Cn3cc(Cl)cn3)cc2)cc1	-12	-9	-2	-3	3	15
Fc1cccc(-c2ccc([C@@H]3[C@@H]4CN(Cc5nccs5)C[C@H]3N4)cc2)c1	/	38	/	/	/	/
CO[C@@H]1CN(C)C(=O)c2ccc(NC(=O)Nc3cc(Cl)cc(Cl)c3)cc2OC[C@H](C)NC[C@@H]1C	/	58*	8	/	/	/
C#CCOCCOCCOCCNc1nc(N2CCN(C(=O)CCCCCCCCCCNC(=O)[C@@H](CCSC)n3cc(CCO)nn3)CC2)nc(N2CCN(C(=O)CCCCCCCCCCNC(=O)[C@H]([C@@H](C)CC)n3cc(CCCCCN)nn3)CC2)n1	/	/	/	-8	40	116*
Cc1noc(C)c1NC(=O)N(C)C[C@@H]1Oc2ccc(NS(=O)(=O)c3cn(C)cn3)cc2C(=O)N([C@H](C)CO)C[C@H]1C	/	6	-4	/	/	/
O=C(c1ccccc1)c1c2c(cc3sc4ccccc4[n+]13)-c1cccc3cccc-2c13	53*	/	105*	/	23	/
CCOc1cc(/C=C(/C#N)c2nc3ccccc3[nH]2)ccc1OCc1ccc(C(=O)O)o1	-27	/	-11	-4	59*	-19
C[C@H](CO)N1C[C@H](C)[C@@H](CN(C)CC2CC2)OCCCC[C@H](C)Oc2ccc(NC(=O)Nc3ccc(F)cc3)cc2C1=O	/	39	4	/	/	/
CCC(=O)N1[C@H](CO)[C@H](c2ccc(-c3cccc(F)c3)cc2)[C@@H]1CN(C)C(C)=O	/	4	1	/	/	/
